According to the supplement of paper PMC9446081:
In all, about 39,000 compounds went through this assay and about 220 (0.56%) showed activity. This excerpt belongs to a sample that is enriched for actives. A number with no mark means an inactive call.

test system: Escherichia coli K-12 BW25113; experiment: relative growth (OD600 normalised to plate interquartile mean) (fraction); higher = less growth inhibition, active = 0.2 or less; details: 50 µM; LB; incubation time: overnight (16-24 h)
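Note: Wild-type cells incubated without shaking, value is the mean of two biological replicates.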

In order of rising relative growth:
1. CCCCCCO[C@@H](C)c1cccc(-c2csc(NC(=O)c3cc(Cl)c(/C=C(\C)C(=O)O)c(Cl)c3)n2)c1OC  0.777
2. O=C(O)c1ccc2c(c1)OCO2  0.853
3. Cl.NCCCC(=O)O [gamma-AMINOBUTYRIC ACID HYDROCHLORIDE]  0.905
4. CC(=O)Nc1ncc([N+](=O)[O-])s1  0.923
5. CC(=O)N1C[C@@H]2C(=O)N(C)C3(CCN(S(=O)(=O)Cc4ccccc4)CC3)[C@H]2C1  0.958
6. C[C@H]1CN([C@@H](C)CO)C(=O)Cc2cc(NC(=O)CCCCCC(=O)Nc3ccccc3N)ccc2O[C@H]1CN(C)C(=O)Nc1ccc(C(F)(F)F)cc1  0.958
7. CC(C)NC(=O)N(C)C[C@@H]1Oc2ccc(NC(=O)CCC(F)(F)F)cc2CC(=O)N([C@H](C)CO)C[C@@H]1C  0.959
8. C[C@H]1CN([C@@H](C)CO)C(=O)c2c(c3ccccc3n2C)-c2ccccc2CO[C@@H]1CN(C)Cc1cccc(F)c1  0.962
9. CCCC#Cc1ccc2c(c1)O[C@@H](CN(C)C(=O)c1cnccn1)[C@@H](C)CN([C@H](C)CO)S2(=O)=O  0.971
10. CC(C)NC(=O)N(C)C[C@@H]1Oc2ccc(NC(=O)Cc3ccccc3)cc2CC(=O)N([C@H](C)CO)C[C@H]1C  0.977
11. C[C@H]1CC/C=C\[C@H]2O[C@@]34C=CCN(c5ccc6ccccc6c5)C(=O)[C@H]3N(CCO)C(=O)[C@@H]4[C@@H]2C(=O)O1  0.983
12. Cn1c(=O)cnn(CCCCN2CCN(c3ncccn3)CC2)c1=O  0.987
13. CC(C)CC#Cc1cnc2c(c1)C(=O)N([C@@H](C)CO)C[C@@H](C)[C@H](CN(C)C(=O)CCN1CCCCC1)O2  0.987
14. CC(=O)N1CCN(C(=O)C(=O)NC[C@H](c2ccc(N(C)C)cc2)N2CCOCC2)CC1  0.989
15. c1ccc(-c2ccnc(-c3cc(-c4ccccc4)ccn3)c2)cc1  0.99
16. O=C(C1CC1)N1CCN(c2ncccn2)CC1  0.991
17. C[C@H]1CN([C@@H](C)CO)C(=O)Cc2cc(NC(=O)Cc3ccccc3)ccc2O[C@@H]1CN(C)S(=O)(=O)c1ccccc1  0.993
18. C[C@@H]1CN([C@H](C)CO)C(=O)c2cc(NC(=O)Nc3ccc(C(F)(F)F)cc3)ccc2O[C@@H]1CN(C)Cc1ccc(-c2ccccc2)cc1  0.996
19. CC1=C(C(=O)O)N2C(=O)[C@@H](NC(=O)[C@@H](N)c3ccccc3)[C@H]2SC1  0.998
20. CNC(=O)NCc1ccc2c(c1)OCO2  1
21. CS(=O)(=O)N(CCC#N)Cc1ccco1  1
22. COc1ccc(NC(=O)N(C)C[C@@H]2OCCCC[C@@H](C)Oc3ccc(NC(=O)Nc4ccccc4)cc3C(=O)N([C@H](C)CO)C[C@@H]2C)cc1  1.01
23. C[C@H](CO)N1C[C@H](C)[C@H](CN(C)S(=O)(=O)c2cn(C)cn2)OCCCC[C@H](C)Oc2ccc(NS(=O)(=O)c3cccs3)cc2C1=O  1.01
24. COc1ccc(NC(=O)N(C)C[C@@H]2Oc3c(NC(=O)CCCCCC(=O)Nc4ccccc4N)cccc3C(=O)N([C@H](C)CO)C[C@H]2C)cc1  1.01
25. O=C1NCCN1c1cccnc1  1.01
26. CC(CCC(=O)O)C1CCC2C3C(O)CC4CC(O)CCC4(C)C3CCC12C (stereo unspecified)  1.01
27. C[C@H](CCC(=O)NCCS(=O)(=O)O)[C@H]1CC[C@H]2[C@@H]3[C@H](O)C[C@@H]4C[C@H](O)CC[C@]4(C)[C@H]3C[C@H](O)[C@]12C  1.01
28. CCOC(=O)[C@@H](C)n1ncn2cccc2c1=O  1.01
29. Cc1cc(C)c(NC(=O)[C@@H](N)Cc2ccccc2)c(Cl)c1  1.02
30. Cc1noc(C)c1NC(=O)Nc1ccc2c(c1)CC(=O)N([C@H](C)CO)C[C@@H](C)[C@H](CN(C)CC1CC1)O2  1.02
31. CCCCCCCCCCCCCCCCCCCC(=O)N[C@H]1CC[C@@]2(C)[C@@H](C1)C[C@@H](O)[C@@H]1[C@@H]2C[C@H](O)[C@]2(C)[C@@H]([C@H](C)CCC(=O)O)CC[C@@H]12  1.02
32. CC1=C(C(=O)O)N2C(=O)[C@H](NC(=O)[C@@H](N)c3ccccc3)[C@H]2SC1  1.02
33. C[C@H]1CN([C@@H](C)CO)C(=O)Cc2cc(NC(=O)CCN3CCOCC3)ccc2O[C@@H]1CN(C)S(=O)(=O)c1cn(C)cn1  1.03
34. COC(=O)CCC(C)C1CCC2C3C(O)CC4CC(O)CCC4(C)C3CC(O)C12C (stereo unspecified)  1.03
35. CC1=C(C(=O)O)N2C(=O)[C@@H](NC(=O)[C@H](N)c3ccccc3)[C@H]2SC1  1.03
36. CC1=C(C(=O)O)N2C(=O)C(NC(=O)C(N)c3ccccc3)C2SC1 (stereo unspecified)  1.03
37. Cc1ccc(S(=O)(=O)N(C)C[C@H]2Oc3cc(C#Cc4ccncc4)ccc3S(=O)(=O)N([C@@H](C)CO)C[C@H]2C)cc1  1.04
38. C=CCC[C@H](Cc1ccc(F)cc1)C(=O)O[C@@H](CNC(=O)[C@@H](CC=C)CC(=O)N(CCO)Cc1ccccc1)c1ccccc1  1.07

`CCn1nc(C(=O)O)c(=O)c2cc3c(cc21)OCO3` was tested, and the relative growth was 0.0537 (active).
With `Cl.O=C1CC2(CCCC2)CC(=O)N1CCCCN1CCN(c2ncccn2)CC1` the relative growth was 0.0493 (active).
For `O=C1NCCN1c1ncc([N+](=O)[O-])s1`, the relative growth was 0.0407 (active).
In the case of `CC(C)[C@@H](CC[C@@H](C)[C@H]1CC[C@H]2[C@@H]3[C@H](O)C[C@H]4C[C@@H](NCCCNCCCCNCCCN)CC[C@]4(C)[C@H]3CC[C@]12C)OS(=O)(=O)O`, the relative growth is reported as 0.152 (active).
With `CC(C)[C@@H](CC[C@@H](C)[C@H]1CC[C@H]2[C@@H]3[C@H](O)C[C@H]4C[C@@H](NCCCNCCCCN)CC[C@]4(C)[C@H]3CC[C@]12C)OS(=O)(=O)O` the relative growth was 0.137 (active).
`N[C@@H](C(=O)N[C@@H]1C(=O)N2C(C(=O)O)=C(Cl)CC[C@H]12)c1ccccc1` was tested, and the relative growth was 0.0311 (active).
`NC(C(=O)NC1C(=O)N2C(C(=O)O)=C(Cl)CSC12)c1ccccc1` (stereo unspecified) was tested, and the relative growth was 0.0491 (active).
`N[C@@H](C(=O)N[C@@H]1C(=O)N2C(C(=O)O)=C(Cl)CS[C@H]12)c1ccccc1` was tested, and the relative growth was 0.0303 (active).
